Records with an inconclusive call do not appear. Activity calls are given as the source filed them. The calls were made as follows, unless noted: active = hit-call score of the fitted dose curve at least 0.9, where 1 is the maximum; inconclusive = response in the unintended direction; inactive = score below 0.9.
How the values were obtained:
[1] = biological target: Cellular tumor antigen p53 (Homo sapiens) (UniProt P04637); assay: TOX21_p53_BLA_p2_ratio: Tox21 HCT-116 p53 Agonism Beta-lactamase Assay, Ratio, Phase 2 (AID 2283592)
Outline: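 Human colon HCT116 cells with an inducible p53 beta-lactamase reporter are exposed to test chemicals for 16 h at 37C. Reporter induction is read as the 460/530 nm emission ratio after CCF4-AM loading, normalized to DMSO.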

[2] = TOX21_p53_BLA_p4_viability: Viability Assessment in the Tox21 HCT-116 p53 Agonism Beta-lactamase Assay, Phase 4 (AID 2283597);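 also: hits lower the luminescence signal meaning cytotoxicity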
Outline: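 Luminescent ATP readout (CellTiter-Glo, 30 min, room temperature) in the same wells as the p53 bla ratio. HCT116 cells were treated for 16 h at 37C with DMSO-dissolved compounds.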

[3] = biological target: Cellular tumor antigen p53 (Homo sapiens) (UniProt P04637); assay: TOX21_p53_BLA_p5_ratio: Tox21 HCT-116 p53 Agonism Beta-lactamase Assay, Ratio, Phase 5 (AID 2283599)
Outline: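 Beta-lactamase reporter ratio (blue 460 nm over green 530 nm, 405 nm excitation) after 2 h CCF4-AM loading, in HCT-116 cells exposed 16 h at 37 C to compounds pinned at 217-fold dilution. Increases relative to DMSO baseline scored.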

[4] = TOX21_p53_BLA_p5_viability: Viability Assessment in the Tox21 HCT-116 p53 Agonism Beta-lactamase Assay, Phase 5 (AID 2283600)
Outline: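 Seeded cells (4000/well) settle 5 h before compound addition. Plates then incubate 16 h at 37C, receive FRET substrate for 2 h, and finally CellTiter-Glo, with luminescence measured after a 30 min room-temperature incubation.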

[5] = biological target: Cellular tumor antigen p53 (Homo sapiens) (UniProt P04637); assay: TOX21_p53_BLA_p4_ratio: Tox21 HCT-116 p53 Agonism Beta-lactamase Assay, Ratio, Phase 4 (AID 2283601)
Outline: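 Signal is the blue/green (460nm/530nm) ratio of cleaved versus uncleaved CCF4-AM substrate, read after 2 h substrate loading. Cells were HCT116 carrying the p53-responsive beta-lactamase reporter, dosed 16 h at 37C, 5% CO2; CellTiter-Glo measured in parallel.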

[6] = TOX21_p53_BLA_p3_viability: Viability Assessment in the Tox21 HCT-116 p53 Agonism Beta-lactamase Assay, Phase 3 (AID 2283593);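 also: cells exposed to compound for 16 h before reading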
Outline: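 Cellular ATP was quantified by CellTiter-Glo luminescence, read after 30 min at room temperature. Beforehand, HCT116 cells (4000/well) received compound 5 h post-seeding, 217-fold diluted from DMSO, then incubated 16 h at 37C.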

[7] = biological target: Cellular tumor antigen p53 (Homo sapiens) (UniProt P04637); assay: TOX21_p53_BLA_p3_ratio: Tox21 HCT-116 p53 Agonism Beta-lactamase Assay, Ratio, Phase 3 (AID 2283596)
Outline: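 HCT116 p53-bla cells (4000/well) given compound in DMSO (217-fold dilution) after 5 h, incubated 16 h at 37C. CCF4-AM substrate 2 h at room temperature; 460/530 nm emission ratio, gain fitted against DMSO.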

[8] = Tanguay_ZF_120hpf_YSE_legacy: (Legacy) Oregon State University Tanguay Lab 120 Hour Post-fertilization zebrafish Assay for Yolk Sac Edema (AID 2283634)
Outline: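 Single dechorionated embryos were held in sealed plates at 28C with test chemical (0.64% DMSO final) from 6 hpf until 120 hpf. Edema of the yolk sac was then recorded as a binary endpoint; non-mortality endpoints were skipped for dead embryos.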

[9] = Tanguay_ZF_120hpf_AXIS_legacy: (Legacy) Oregon State University Tanguay Lab 120 Hour Post-fertilization zebrafish Assay for Body Axis Malformation (AID 2283635)
Outline: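 Each dechorionated embryo was exposed alone from 6 hpf, with DMSO at 0.64% (vol/vol) and trimethyltin chloride 5 uM as positive control. Axis malformation was recorded at 120 hpf unless the embryo had died.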

[10] = Tanguay_ZF_120hpf_EYE_legacy: (Legacy) Oregon State University Tanguay Lab 120 Hour Post-fertilization zebrafish Assay for Eye Malformation (AID 2283636)
Outline: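 Read-out is binary presence or absence of eye malformation, scored by brightfield microscopy at 120 hpf. Single larvae were exposed from 6 hpf in embryo medium containing 0.64% DMSO, with DMSO as baseline.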

[11] = Tanguay_ZF_120hpf_SNOU_legacy: (Legacy) Oregon State University Tanguay Lab 120 Hour Post-fertilization zebrafish Assay for Snout Malformation (AID 2283637)
Outline: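 Snout malformation read as a yes/no call on brightfield images of 120 hpf larvae (Tropical 5D strain). Static exposure began at 6 hpf on dechorionated embryos in 0.64% DMSO, with gain of signal analysed versus DMSO controls.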

[12] = Tanguay_ZF_120hpf_JAW_legacy: (Legacy) Oregon State University Tanguay Lab 120 Hour Post-fertilization zebrafish Assay for Jaw Malformation (AID 2283638)
Outline: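 Wild-type 5D embryos, chorion removed at 4 hpf, dosed singly from 6 hpf; 28C static, sealed, foil-covered, to 120 hpf. Endpoint: jaw defect yes/no (brightfield); mortality excludes scoring.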

[13] = Tanguay_ZF_120hpf_OTIC_legacy: (Legacy) Oregon State University Tanguay Lab 120 Hour Post-fertilization zebrafish Assay for Otic Vesicle Malformation (AID 2283639)
Outline: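 Tropical 5D wild-type zebrafish embryos statically exposed in 0.64% DMSO at 28C until 120 hpf; 5uM trimethyltin chloride as positive control. Otic vesicle malformation scored present/absent by brightfield; dead embryos not scored; gain fitted versus DMSO.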

[14] = Tanguay_ZF_120hpf_PE_legacy: (Legacy) Oregon State University Tanguay Lab 120 Hour Post-fertilization zebrafish Assay for Pericardial Edema (AID 2283640)
Outline: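 Zebrafish larvae are exposed from early development to 120 hpf at 28C, with 0.64% DMSO final. Each surviving larva receives a yes/no pericardial edema call by brightfield imaging, analysed relative to the DMSO baseline.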

[15] = Tanguay_ZF_120hpf_BRAI_legacy: (Legacy) Oregon State University Tanguay Lab 120 Hour Post-fertilization zebrafish Assay for Brain Malformation (AID 2283641)
Outline: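 Static exposure of staged wild-type embryos until 120 hpf, kept at 28C with light excluded and final DMSO of 0.64% (vol/vol). Presence or absence of brain malformation was noted under brightfield; mortality precluded scoring.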

[16] = Tanguay_ZF_120hpf_CFIN_legacy: (Legacy) Oregon State University Tanguay Lab 120 Hour Post-fertilization zebrafish Assay for Caudal Fin Malformation (AID 2283649)
Outline: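 Single dechorionated 5D wild-type embryos are dosed at 6 hpf (final DMSO 0.64%) and held statically at 28C. Caudal fin malformation is recorded as present or absent at 120 hpf under brightfield, excluding dead embryos.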

[17] = Tanguay_ZF_120hpf_PIG_legacy: (Legacy) Oregon State University Tanguay Lab 120 Hour Post-fertilization zebrafish Assay for Pigmentation Malformation (AID 2283650)
Outline: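 Pronase dechorionation at 4 hpf; embryos plated at 6 hpf, one per well; static exposure, sealed and foil-covered, 28C, to 120 hpf; pigmentation read by brightfield, binary; DMSO 0.64% baseline, 5uM trimethyltin chloride positive control.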

[18] = Tanguay_ZF_120hpf_CIRC_legacy: (Legacy) Oregon State University Tanguay Lab 120 Hour Post-fertilization zebrafish Assay for Circulatory Malformation (AID 2283651)
Outline: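 Dechorionated wild-type 5D zebrafish embryos, one per well, statically exposed from 6 to 120 hpf at 28C with 0.64% DMSO; circulatory malformation scored present/absent by brightfield microscopy at 120 hpf, dead embryos excluded.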

[19] = read-out: kallikrein-3 (KLK3), KLK3 (gene 354); assay: LTEA_HepaRG_KLK3: Life Technologies and Expression Analysis (LTEA) Assay for kallikrein-3 (KLK3) using HepaRG (AID 2283652; active = hit-call score of the fitted dose curve at least 0.9, where 1 is the maximum; inactive = score below 0.9); details: mRNA level, 48 h; actives raise or lower the signal
Outline: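 Differentiated human HepaRG cells in serum-free induction medium exposed 48 h in duplicate, eight-point half-log series from 100 uM in 0.5% DMSO. KLK3 mRNA by qRT-PCR, normalised to ACTB, GAPDH, POLR2A; bidirectional fit versus DMSO.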

Measured: AC50

Chain of Cellular tumor antigen p53 (Homo sapiens) (P04637 whole entry, looked up): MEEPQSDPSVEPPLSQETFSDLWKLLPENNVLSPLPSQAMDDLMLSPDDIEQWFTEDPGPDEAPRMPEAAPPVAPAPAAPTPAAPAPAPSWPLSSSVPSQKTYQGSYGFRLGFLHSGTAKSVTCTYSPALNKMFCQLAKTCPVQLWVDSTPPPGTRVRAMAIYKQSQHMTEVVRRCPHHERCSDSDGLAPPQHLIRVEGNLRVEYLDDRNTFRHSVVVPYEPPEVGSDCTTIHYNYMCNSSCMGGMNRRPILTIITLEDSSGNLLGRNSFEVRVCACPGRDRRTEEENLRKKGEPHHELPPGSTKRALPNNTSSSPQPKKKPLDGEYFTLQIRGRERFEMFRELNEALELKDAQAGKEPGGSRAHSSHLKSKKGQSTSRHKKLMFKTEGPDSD

CCCCOC(=O)COC(=O)c1ccccc1C(=O)OCCCC
inactive: [1] | [2] | [3] | [4] | [5]

BrCCCCBr
inactive: [1] | [2]

N#Cc1ccc(Cl)cc1
inactive: [1] | [2] | [3] | [4] | [5]

O=C(O)c1cc(I)cc(I)c1I
inactive: [1] | [6] | [2] | [4] | [5]

COCCl
inactive: [1] | [7] | [2] | [4] | [5]

CCCCCCCCBr
inactive: [1] | [7] | [3] | [4]

O=C(Cc1ccccc1)OCCc1ccccc1
inactive: [1] | [2] | [3] | [4]

CCN(N=O)C(N)=O
inactive: [1] | [7] | [2] | [4] | [5]

OC[P+](CO)(CO)CO
inactive: [1] | [7] | [3] | [5]

c1csc(-c2ccc(-c3cccs3)s2)c1
active: [1] 50.2 µM | [7] 41.9 µM | [3] 59.3 µM | [5] 46.1 µM

Clc1cnc(Oc2ccc(Oc3ncc(Cl)cc3Cl)cc2)c(Cl)c1
inactive: [1] | [6] | [2] | [3] | [4] | [5]

CCOP(=S)(OCC)O/N=C(\C#N)c1ccccc1
inactive: [1] | [7] | [2] | [3] | [5]

N#Cc1ccncc1
inactive: [1] | [7] | [3] | [4] | [5]

ClCCCCl
inactive: [1] | [6] | [2] | [3] | [4]

Cc1cc(Cl)ccc1O
inactive: [1] | [7] | [2] | [3] | [5]

O=CCCl
inactive: [1] | [6] | [7] | [3] | [5]

O=NN1CCCCCC1
inactive: [1] | [7] | [5]

Cc1ccccc1OP(=O)(Oc1ccccc1C)Oc1ccccc1C
inactive: [1] | [7] | [2] | [3] | [5]

CCC(C)(C#N)N=NC(C)(C#N)CC (centres undefined)
inactive: [1] | [6] | [2] | [3] | [4]

Oc1ccc(Cc2ccc(O)cc2)cc1
inactive: [1] | [7] | [4]

CCCCOC(C)=O
inactive: [1] | [6] | [7] | [5]

CC(=O)CN(CC(C)=O)N=O
inactive: [1] | [6] | [2]

CCCCCCCCCCCCBr
inactive: [1] | [6] | [2] | [3] | [4] | [5]

C=C(C)[C@@H]1CC=C(C=O)CC1
inactive: [1] | [6] | [7] | [3] | [5]

N#CCC#N
inactive: [1] | [7] | [3] | [4] | [5]

Cc1cc(C(C)(C)c2ccc(O)c(C)c2)ccc1O
inactive: [7] | [2] | [3] | [4]
active: [1] 30.2 µM | [5] 41.9 µM

O=[N+]([O-])c1ccccc1O
inactive: [1] | [6] | [2] | [3] | [4] | [5]

OCCCCO
inactive: [1] | [7] | [2] | [3] | [4] | [5]

CNC(=O)O/N=C/C(C)(C)S(C)(=O)=O
inactive: [1] | [2] | [3] | [4]

CCOP(=S)(OCC)SCSc1cc(Cl)ccc1Cl
inactive: [1] | [6] | [4]

CC(C)(C1CCC(O)CC1)C1CCC(O)CC1 (centres undefined)
inactive: [1] | [2] | [3]

BrCc1ccc(Br)cc1
inactive: [1] | [6] | [3] | [4] | [5]

O=NN1CCCCCCC1
inactive: [1] | [7] | [2] | [3] | [4] | [5]

O=C(Cl)OCCOCCOC(=O)Cl
inactive: [1] | [7] | [4] | [5]

CC1(C)[C@H](C(=O)O[C@H](C#N)c2cccc(Oc3ccccc3)c2)[C@@H]1/C=C(\Cl)C(F)(F)F
inactive: [1] | [6] | [3] | [5]

Cc1cc(C)cc(C)c1
not listed: [1] | [2] | [3] | [4] | [5] | [6] | [7]
inactive: all other assays above

CCOC(=O)CCN(SN(C)C(=O)Oc1cccc2c1OC(C)(C)C2)C(C)C
inactive: [7] | [3] | [4] | [5]

CC(C)CP(=S)(S)CC(C)C
inactive: [7] | [4] | [5]

— PubChem BioAssay (EPA / NIEHS)
